Assay outcomes deposited in PubChem by Sanford-Burnham Center for Chemical Genomics.
SUMO HTRF inh – inhibitors of in vitro SUMOylation cascade, primary screen, biochemical, HTRF, uHTS; AID 2006, 2009; SUMO-conjugating enzyme UBC9 (Homo sapiens), P63279; inhibition, % at 35 µM; actives 0.36% (n = 290,000); HTRF SUMOylation assay, SAE1/SAE2 + UBC9; in the data active = inhibition above about 50%, passing the limit was not always enough
Target sequence (P63279 whole entry, looked up): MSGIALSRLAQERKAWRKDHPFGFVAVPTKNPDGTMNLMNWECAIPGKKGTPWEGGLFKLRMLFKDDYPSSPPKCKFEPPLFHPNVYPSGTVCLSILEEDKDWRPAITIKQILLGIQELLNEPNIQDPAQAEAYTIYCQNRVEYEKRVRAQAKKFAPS
NadD block – inhibitors of S. aureus NadD, primary screen, biochemical, colorimetric, uHTS | Nicotinate-nucleotide adenylyltransferase NadD (Staphylococcus aureus N315) | purified NadD enzyme, colorimetric absorbance read-out | inhibition, % at 20 µM | actives 0.78% (n = 360,000); in the data active = inhibition above about 26%
p-CIP stab down – p/CIP-EGFP fusion destabilizers, primary screen, fluorescence, F442A cells; decrease of EGFP signal, % at 10 µM; actives 0.01% (n = 290,000); Q05BA5; 16 h;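 active = EGFP signal decrease of at least 30% at 10 µM or well 3 SD below plate mean, unless failing retest; inactive = the rest, including hits failing retest or dose response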
PHOSPHO1 inh – PubChem AID 1565; Phosphoethanolamine/phosphocholine phosphatase (Homo sapiens), Q8TCT1; recombinant PHOSPHO1, absorbance phosphatase assay; actives 1.1% (n = 290,000); inhibition, % at 13.3 µM; in the data active = inhibition above about 60%
Target sequence (Q8TCT1 whole entry, looked up): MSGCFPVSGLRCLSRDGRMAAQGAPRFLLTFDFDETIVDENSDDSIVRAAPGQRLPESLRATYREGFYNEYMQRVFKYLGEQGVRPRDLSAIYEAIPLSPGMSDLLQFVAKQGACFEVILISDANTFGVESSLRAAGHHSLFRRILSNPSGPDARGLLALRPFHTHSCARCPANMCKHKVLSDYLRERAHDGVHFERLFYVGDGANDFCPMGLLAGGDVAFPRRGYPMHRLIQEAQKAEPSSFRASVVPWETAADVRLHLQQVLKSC
Large screens that a line does not name were inactive. Rows were chosen to be rich in hits. Some 1.8% of all compounds tested hit in one or more screens of this group.

CC(=O)N1C(=O)C2(NCC(C)N2)c2ccccc21 (centres undefined)	none (no result: SUMO HTRF inh, p-CIP stab down, PHOSPHO1 inh)
C/C(N)=C(/C#N)C(=O)CSc1nnc(C)n1-c1ccccc1	none
CCN(Cc1ccccc1)C(=O)CN1C(=O)COc2ccc(S(=O)(=O)NC3CCCC3)cc21	PHOSPHO1 inh 63
CCOC(=O)c1ccc2c(c1)C1C=CCC1C(C(=O)OCC)N2 (centres undefined)	none
Cn1c(SCCCC(=O)c2ccccc2)nnc1-c1ccncc1	PHOSPHO1 inh 68.0
Cc1cc(NO)nc(-c2ccc(Br)cc2)n1	PHOSPHO1 inh 96
COc1ccc(N(C(=O)c2cc3ccccc3oc2=O)C2C=CS(=O)(=O)C2)cc1 (centres undefined)	PHOSPHO1 inh 60.9
COc1ccc2nc3sc(C(=O)N4CCN(C)CC4)cc3cc2c1	none
COc1ccc(/C=N/n2c(-c3cc(C)[nH]n3)n[nH]c2=S)cc1OC	PHOSPHO1 inh 92.7
CC1(c2nc3ccccc3[nH]2)CCC(=O)N1Cc1cccs1 (centres undefined)	none (no result: SUMO HTRF inh, p-CIP stab down, PHOSPHO1 inh)
CCN(C(=O)CSc1nnc(Cc2cccc3ccccc23)n1N)C1CCS(=O)(=O)C1 (centres undefined)	none
COc1ccc(C(=O)c2[nH]c(N)c(C(=O)NCCc3c[nH]c4ccccc34)c2-c2ccc(OC)c(OC)c2)cc1	none (no result: SUMO HTRF inh, p-CIP stab down, PHOSPHO1 inh)
COc1cccc(C(=O)c2ccccc2NC(C)=O)c1	none (no result: SUMO HTRF inh, p-CIP stab down, PHOSPHO1 inh)
CCOC(=O)c1sc2nc(CSc3ccccc3)nc(N3CCC(C(N)=O)CC3)c2c1C	p-CIP stab down 40.0
Cc1ccc(C)c(S(=O)(=O)C(C#N)c2nc3ccccc3nc2N2CCCC2)c1 (centres undefined)	PHOSPHO1 inh 72
CCCCn1c(-c2cc(Cl)ccc2OC)n[nH]c1=S	PHOSPHO1 inh 60.5
COc1ccc(/C=N/n2c(-c3cc(C)[nH]n3)n[nH]c2=S)cc1	none
COC(=O)c1sc2nc(C)nc(SCC(=O)Nc3sccc3C(N)=O)c2c1C	none (no result: SUMO HTRF inh, p-CIP stab down, PHOSPHO1 inh)
CCOC(=O)c1ccc(N2CSC3=C(C#N)C(c4ccc(OC)cc4OC)CC(=O)N3C2)cc1 (centres undefined)	PHOSPHO1 inh 90
N#Cc1c(=O)c2nc(NCc3ccccc3)ncc2n2ccccc12	SUMO HTRF inh 51
O=C(c1ccc(Cl)cc1)c1oc2ccccc2c1CS(=O)c1ccccc1 (centres undefined)	PHOSPHO1 inh 98
C[C@@H]1COc2cc(N(C)CCO)ccc2S(=O)(=O)N1	none (no result: SUMO HTRF inh, p-CIP stab down, PHOSPHO1 inh)
COc1cccc(NC(=O)[C@H](C)NC(=O)N2CCn3c2nc2ccccc23)c1	PHOSPHO1 inh 65
COc1ccc(C(O)c2nc(-c3ccc(Cl)cc3)cs2)cc1 (centres undefined)	none (no result: SUMO HTRF inh, p-CIP stab down, PHOSPHO1 inh)
COC(=O)CCC(=O)Nc1sc(C)c(C)c1C(N)=O	PHOSPHO1 inh 90
Cc1cccc(OCc2n[nH]c(=S)o2)c1	PHOSPHO1 inh 98
CCOC(=O)N1CCN(C(=O)C2CCC(=O)N(CCCc3ccccc3)C2)CC1 (centres undefined)	PHOSPHO1 inh 61
CC1CCCC(C)N1C(=O)Cn1cc(/C=C2/C(=O)Nc3ccccc32)c2ccccc21 (centres undefined)	NadD block 34
COCCN=c1scc(-c2ccco2)n1/N=C/c1ccc(O)c(O)c1O	NadD block 39
CC(C)C[C@H]1CN([C@@H](Cc2ccccc2)CN2CCC[C@@H]2CN2C(=O)C(=O)NC[C@@H]2Cc2ccc(O)cc2)C(=O)C(=O)N1CC1CCCCCC1	none (no result: SUMO HTRF inh, p-CIP stab down, PHOSPHO1 inh)
C/C(=N/Nc1ccc(C(=O)c2c(C)cc3ccccn23)cc1[N+](=O)[O-])c1ccc(O)cc1	NadD block 31.6 (no result: SUMO HTRF inh, p-CIP stab down, PHOSPHO1 inh)
Cn1c(SCc2cc(=O)n3cc(Br)ccc3n2)nnc1C1COc2ccccc2O1 (centres undefined)	PHOSPHO1 inh 73
C=CCSc1nnc2c(n1)OC(c1cccnc1)Nc1ccccc1-2 (centres undefined)	PHOSPHO1 inh 82
N=c1sccn1CC(=O)Nc1cc(Cl)ccc1Oc1ccccc1	PHOSPHO1 inh 68.8
N=C1S/C(=C\c2ccc(-c3ccccc3C(=O)O)o2)C(=O)N1c1ccc2c(c1)OCO2	none
Cc1ccc(NC(=O)CN2C(=O)S/C(=C\c3cc(Cl)c(OCC(=O)O)c(Cl)c3)C2=O)cc1	NadD block 27.8 (no result: SUMO HTRF inh)
CC(NC(=O)CSc1nc2sc3c(c2c(=O)n1-c1ccccc1)CCCC3)c1ccccc1 (centres undefined)	NadD block 33
O=C(Nc1ccc(F)cc1F)N1CCN(C/C=C/c2ccccc2)CC1	none
Cn1c(Cc2c[nH]c3ccccc23)n[nH]c1=S	PHOSPHO1 inh 89
CC(C)(C)c1cn(-c2ccc(F)cc2)c(=S)[nH]1	PHOSPHO1 inh 69
CCn1c(SCC(=O)N/N=C/C=C\c2ccco2)nc2ccccc21	none
CCOC(=O)c1cc(-c2ccc3c(c2)OCCO3)n[nH]1	none
COc1ccc(/C=C2\SC(=O)N(CC(=O)Nc3ccc(O)cc3)C2=O)cc1OC	none
O=C(OCCO)c1c(-c2ccccc2)oc2c1C(OCCO)CCC2 (centres undefined)	none (no result: SUMO HTRF inh, p-CIP stab down, PHOSPHO1 inh)
CC(Nc1c([N+](=O)[O-])c(=O)oc2ccccc12)c1ccccc1 (centres undefined)	PHOSPHO1 inh 61
Cc1cc2ccccn2c1C(=O)c1ccc(Cl)cc1	PHOSPHO1 inh 63.9
Cc1ccc(NS(=O)(=O)c2cc(C(=O)Nc3cccc([N+](=O)[O-])c3)ccc2C)cc1	none
COC(=O)C(Nc1ccccc1Cl)(c1cc(C)c(O)c(C)c1)C(F)(F)F (centres undefined)	none
Cc1ccccc1CC(=O)Nc1ccc2c(c1)c(=O)n(C)n2-c1ccccc1F	none (no result: SUMO HTRF inh, p-CIP stab down, PHOSPHO1 inh)
CCOC(=O)C1(C)/C(=N/Nc2cccc(Cl)c2)C(=O)C(=O)N1c1ccccc1 (centres undefined)	none
CC(=O)N1CC=C2C(C#N)=C(N)C(C#N)(C#N)[C@H](c3ccoc3)[C@H]2C1	none
COc1cc(C(c2nnnn2C2CCCC2)N2CCc3ccccc3C2)ccc1O (centres undefined)	PHOSPHO1 inh 77.4
C[C@H](CO)N1C[C@H](C)[C@@H](CN(C)C(=O)c2ccccc2)OCc2cnnn2CCCC1=O	none (no result: SUMO HTRF inh, p-CIP stab down, PHOSPHO1 inh)
COc1ccc(C=C2c3ccccc3C(=O)c3ccccc32)c(OC)c1	none
Nc1ccc(N)c(C(=O)O)c1	NadD block 33 (no result: SUMO HTRF inh, p-CIP stab down, PHOSPHO1 inh)
CCC(=O)NC(=S)NNC(=O)c1ccccc1[N+](=O)[O-]	PHOSPHO1 inh 64.6
CCc1cc(-c2n[nH]c(=S)n2CC)cs1	none
CC(C)C[C@H]1CN(CCCC[C@H]2CNC(=O)C(=O)N2CCc2ccccc2)C(=O)C(=O)N1CCc1ccc(O)cc1	none (no result: SUMO HTRF inh, p-CIP stab down, PHOSPHO1 inh)
CS(=O)(=O)N1N=C(c2cccs2)CC1c1ccccc1O (centres undefined)	PHOSPHO1 inh 60
O=C(O)Cn1c2ccccc2c2nc3ccccc3nc21	none (no result: SUMO HTRF inh, p-CIP stab down, PHOSPHO1 inh)
CC[C@]12c3[nH]c4cc(-c5ccco5)ccc4c3CCN1C(=O)[C@@H](CC(=O)NCc1ccc(OC)c(OC)c1)C[C@@H]2C(=O)N1CCN(C(=O)c2ccco2)CC1	none (no result: SUMO HTRF inh, p-CIP stab down, PHOSPHO1 inh)
Cc1cccc(C)c1OCc1n[nH]c(=S)o1	none
